# Assay results: PubChem BioAssay AID624405 (Broad Institute, 2012)
# The whole screen tested about 1,900 compounds, of which about 250 (13%) were called active. Not shown: some 4% with an inconclusive outcome.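 How the source made its calls: active means fitted curve reaches 40% rescue activity at or below the top valid dose, in every test run; inconclusive means test runs disagree, some active and some inactive; inactive means every run misses the threshold or moves the wrong way.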 A selection follows. Potency and affinity values are given separately.
# Assay: suppressors of statin myotoxicity in myotubes, dose response, cell-based, C2C12 myotubes, ATP luminescence, cherry pick (AID 624405);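 further: myotubes are challenged with simvastatin at 10 µM to lower ATP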
# Conditions: C2C12 myotubes + simvastatin, 48 h, scaled: DMSO wells 0, geranylgeraniol wells 100; series mostly up to 19.5 µM; rescue activity (ATP increase): at the top concentration
row,Compound,rescue activity (ATP increase)
1,CN(C(=O)c1ccc(NC(=O)Cc2ccc(NC(=O)C3CCN(C(=O)CCc4ccccc4)CC3)cc2)cc1)C1CC1,11.6% (inactive)
2,CCCc1cc(Nc2c(C)n(C)n(-c3ccccc3)c2=O)n2c(nc3ccccc32)c1C#N,2.07% (inactive)
3,Cc1ccc(S(=O)(=O)Nc2cccc3c2O[C@@H](CN(C)Cc2ccc(C(F)(F)F)cc2)[C@H](C)CN([C@H](C)CO)C3=O)cc1,33.9% (inactive)
4,C[C@@H]1CCCCO[C@@H](CN(C)S(=O)(=O)c2ccc(Cl)cc2)[C@H](C)CN([C@H](C)CO)C(=O)c2cc(NS(C)(=O)=O)ccc2O1,-1.19% (inactive)
5,O=C(Nc1ccc(NC(=O)c2ccco2)nc1)c1ccccn1,-75.5% (inactive)
6,COc1ccc(NC(=O)Nc2ccc3c(c2)C(=O)N([C@@H](C)CO)C[C@@H](C)[C@H](CN(C)Cc2ccc(C(F)(F)F)cc2)OCCCC[C@H](C)O3)cc1,-26% (inactive)
7,O=C(NCC12CC3CC(CC(C3)C1)C2)c1nn2c(c1Cl)NC(c1ccco1)CC2C(F)(F)F (centres undefined),2.04% (inactive)
8,COc1ccc(NC(=O)Nc2ccc3c(c2)C(=O)N([C@H](C)CO)C[C@H](C)[C@@H](CN(C)Cc2ccc(C(F)(F)F)cc2)OCCCC[C@@H](C)O3)cc1,-5.5% (inactive)
9,COc1ccc(NC(=O)N(C)C[C@H]2Oc3c(NC(=O)Nc4cccc5ccccc45)cccc3C(=O)N([C@H](C)CO)C[C@H]2C)cc1,-7.61% (inactive)
10,Cc1noc(C)c1S(=O)(=O)N(C)C[C@H]1Oc2ccc(NC(=O)Nc3cccc4ccccc34)cc2CC(=O)N([C@H](C)CO)C[C@@H]1C,4.95% (inactive)
11,COc1ccccc1N1CCN(Cc2nc3ccsc3c(=O)[nH]2)CC1,-27.8% (inactive)
12,CN1CCN(C2=Cc3ccccc3Sc3cc(F)ccc32)CC1,-37.4% (inactive)
13,Cc1noc(C)c1S(=O)(=O)Nc1ccc2c(c1)CC(=O)N([C@H](C)CO)C[C@@H](C)[C@@H](CN(C)Cc1ccc(Cl)c(Cl)c1)O2,25.4% [at 21 µM] (inactive)
14,Cc1noc(C)c1S(=O)(=O)Nc1ccc2c(c1)CC(=O)N([C@H](C)CO)C[C@@H](C)[C@@H](CN(C)Cc1ccc(C(F)(F)F)cc1)O2,27.1% (inactive)
15,Cc1noc(C)c1S(=O)(=O)Nc1ccc2c(c1)CC(=O)N([C@@H](C)CO)C[C@H](C)[C@@H](CN(C)Cc1ccc(Cl)c(Cl)c1)O2,-10.4% [at 21 µM] (inactive)
16,Cc1noc(C)c1S(=O)(=O)Nc1ccc2c(c1)CC(=O)N([C@H](C)CO)C[C@H](C)[C@@H](CN(C)Cc1ccc(Cl)c(Cl)c1)O2,31.6% (inactive)
17,Cc1noc(C)c1S(=O)(=O)Nc1ccc2c(c1)CC(=O)N([C@@H](C)CO)C[C@@H](C)[C@H](CN(C)Cc1ccc(-c3ccccc3)cc1)O2,27.5% (inactive)
18,Cc1noc(C)c1S(=O)(=O)Nc1ccc2c(c1)CC(=O)N([C@H](C)CO)C[C@@H](C)[C@H](CN(C)Cc1ccc(Cl)c(Cl)c1)O2,37.4% (inactive)
19,C/C=C/c1ccc2c(c1)O[C@@H](CN(C)C(=O)NC1CCCCC1)[C@@H](C)CN([C@@H](C)CO)S2(=O)=O,1.41% (inactive)
20,O=C(O)CC(c1ccccc1)n1cccc1 (centres undefined),-17% (inactive)
21,O=C(CN1CCN(C(=O)c2ccco2)CC1)Nc1cc(C(F)(F)F)ccc1Cl,12.5% (inactive)
22,COc1ccc(NC(=O)Nc2ccc3c(c2)C(=O)N([C@H](C)CO)C[C@H](C)[C@H](CN(C)Cc2ccc(C(F)(F)F)cc2)OCCCC[C@@H](C)O3)cc1,22.8% (inactive)
23,CCn1ncc(Br)c1C(=O)Nc1cc(C(=O)OC)ccc1C(=O)OC,7.32% (inactive)
24,O=C(C[C@H]1CC[C@H]2[C@@H](COC[C@H](O)CN2Cc2ccc(Oc3ccccc3)cc2)O1)N1CCCCC1,-0.632% (inactive)
25,O=C(C[C@@H]1CC[C@H]2[C@@H](COC[C@@H](O)CN2Cc2ccc(Oc3ccccc3)cc2)O1)Nc1nccs1,15.2% (inactive)

row,Compound,rescue activity (ATP increase)
1,O=C(C[C@H]1CC[C@H]2[C@@H](COC[C@@H](O)CN2Cc2ccc(Oc3ccccc3)cc2)O1)N1CCCCC1,-0.333% (inactive)
2,O=C(C[C@@H]1CC[C@@H]2[C@H](COC[C@H](O)CN2Cc2ccc(C(F)(F)F)cc2)O1)NCCc1ccccc1,3.36% (inactive)
3,CC(C)NC(=O)Nc1cccc2c1O[C@H](CN(C)Cc1ccc(-c3ccccc3)cc1)[C@@H](C)CN([C@@H](C)CO)C2=O,15.1% (inactive)
4,Cc1ccc(S(=O)(=O)NCCN=C(CN2CCCC2)NS(=O)(=O)c2ccc(C)cc2)cc1,10.6% (inactive)
5,CC(=O)OC1CC(n2ccc(NC(=O)c3ccccc3)nc2=O)OC1CO (centres undefined),11.3% (inactive)
6,COc1ccc2oc(=O)cc(CN3CCN(Cc4ccc(OC)c(OC)c4OC)CC3)c2c1,-43.4% (inactive)
7,C[C@@H]1CN([C@@H](C)CO)C(=O)Cc2cc(N(C)C)ccc2O[C@H]1CN(C)Cc1ccc2c(c1)OCO2,16.1% (inactive)
8,O=c1c2ccccc2ncn1Cc1nc2ccccc2s1,-11.5% (inactive)
9,COc1ccc(Cc2nc(C(=O)Nc3ccc(OC)cc3)cs2)cc1,4.07% (inactive)
10,C[C@@H]1CCCCO[C@@H](CN(C)C(=O)Nc2cccc3ccccc23)[C@@H](C)CN([C@@H](C)CO)C(=O)c2cc(NS(=O)(=O)c3ccc(Cl)cc3)ccc2O1,3.78% [at 21 µM] (inactive)
11,COc1cccc(C#Cc2ccc3c(c2)O[C@H](CN(C)C(=O)c2ccccn2)[C@H](C)CN([C@H](C)CO)S3(=O)=O)c1,-0.261% (inactive)
12,Cc1ccc(S(=O)(=O)N(C)c2ccc(C(=O)O)cc2)cc1,-15.7% (inactive)
13,CCC1(C)Cc2c(sc3nc(NN)n(C)c(=O)c23)CO1 (centres undefined),30.3% [at 10 µM] (inactive)
14,C[C@H]1CN([C@@H](C)CO)C(=O)c2cc(C3=CCCCC3)cnc2O[C@H]1CN(C)Cc1ccccc1F,16.7% (inactive)
15,C[C@@H]1CN([C@@H](C)CO)C(=O)c2cc(C#CC3CCCCC3)cnc2O[C@H]1CN(C)S(=O)(=O)c1ccc(F)cc1,14.9% (inactive)
16,C[C@@H]1CN([C@H](C)CO)C(=O)Cc2cc(NC(=O)CCCCCC(=O)Nc3ccccc3N)ccc2O[C@H]1CN(C)Cc1ccc(Oc2ccccc2)cc1,35.7% (inactive)
17,C[C@H]1CN([C@@H](C)CO)C(=O)Cc2cc(NC(=O)CCCCCC(=O)Nc3ccccc3N)ccc2O[C@@H]1CN(C)Cc1ccc(Oc2ccccc2)cc1,37.8% [at 21 µM] (inactive)
18,O=C(c1ccco1)N(Cc1ccco1)c1ccc(O)cc1,21.1% (inactive)
19,C[C@H]1CCCCO[C@H](CN(C)S(=O)(=O)c2ccc(Cl)cc2)[C@@H](C)CN([C@@H](C)CO)C(=O)c2cc(NS(C)(=O)=O)ccc2O1,9.53% (inactive)
20,COCCNC(=O)CSc1nc2ccccc2c2nc(C)nn12,-16.7% (inactive)
21,C[C@H](CO)N1C[C@H](C)[C@@H](CN(C)Cc2ccc(-c3ccccc3)cc2)Oc2ccc(NC(=O)Cn3cnnn3)cc2CC1=O,20.2% (inactive)
22,C[C@@H]1CN([C@@H](C)CO)C(=O)c2cc(C#Cc3ccc(F)cc3)cnc2O[C@H]1CN(C)C(=O)c1ccccc1F,26.9% (inactive)
23,COc1ccc(S(=O)(=O)Nc2ccc3c(c2)C(=O)N([C@H](C)CO)C[C@H](C)[C@H](CN(C)Cc2ccc(Cl)c(Cl)c2)OCCCC[C@@H](C)O3)cc1,33.4% (inactive)
24,CN1C(=O)c2cc(NC(=O)c3cscn3)ccc2OC[C@H]2O[C@H](CC(=O)NCc3ccc(Cl)c(Cl)c3)CC[C@H]21,22.7% (inactive)
25,COc1ccc(S(=O)(=O)Nc2ccc3c(c2)CC(=O)N([C@H](C)CO)C[C@@H](C)[C@H](CN(C)Cc2ccc(Cl)c(Cl)c2)O3)cc1,38.2% [at 21 µM] (inactive)

row,Compound,rescue activity (ATP increase)
1,CC(C)(Oc1ccc(Cl)cc1)C(=O)NCc1ccco1,-10.1% (inactive)
2,CN1CCN(c2ccc(NC(=S)NC(=O)c3cccc4c(Br)cccc34)cc2)CC1,12.4% (inactive)
3,C[C@@H]1CCCCO[C@@H](CN(C)C(=O)Nc2ccc(C(F)(F)F)cc2)[C@H](C)CN([C@@H](C)CO)C(=O)c2cc(NC(=O)c3ccccc3)ccc2O1,4.74% (inactive)
4,Cc1ccc(S(=O)(=O)N(C)C[C@H]2Oc3ccc(NC(=O)Cc4ccccc4)cc3CC(=O)N([C@@H](C)CO)C[C@@H]2C)cc1,10.6% (inactive)
5,C[C@@H]1CCCCO[C@H](CN(C)S(=O)(=O)c2ccc(Cl)cc2)[C@@H](C)CN([C@@H](C)CO)C(=O)c2cc(NS(C)(=O)=O)ccc2O1,17.1% (inactive)
6,COc1ccc(C(=O)c2ccc(OC)cc2O)c(O)c1,-31.7% (inactive)
7,C[C@H](CO)N1C[C@H](C)[C@H](CN(C)Cc2ccc(C(F)(F)F)cc2)Oc2ccc(NC(=O)CCCCCC(=O)Nc3ccccc3N)cc2CC1=O,4.41% (inactive)
8,C[C@H]1CN([C@@H](C)CO)C(=O)Cc2cc(NC(=O)CCCCCC(=O)Nc3ccccc3N)ccc2O[C@@H]1CN(C)Cc1ccc(C(F)(F)F)cc1,26.4% [at 16 µM] (inactive)
9,Cc1onc(-c2ccccc2)c1C(=O)OCC(=O)Nc1ccc2c(c1)OCO2,11.4% (inactive)
10,Cc1ccc(NC(=O)C(=S)NCc2ccco2)cc1,-12.1% (inactive)
11,FC(F)(F)c1cccc(-c2nnc(-c3ccccc3)c(N3CCOCC3)n2)c1,-100% (inactive)
12,Cc1ccc(Nc2cc(=O)[nH]c(=O)[nH]2)c(C)c1,3.31% (inactive)
13,COCC(=O)N1C[C@H]2[C@@H](c3ccccc31)[C@@H](CO)N2Cc1ccc(OC)cc1,-32.2% (inactive)
14,CCCNC(=O)N(C)C[C@@H]1Oc2cc(-c3ccccc3)ccc2S(=O)(=O)N([C@@H](C)CO)C[C@@H]1C,-7.2% (inactive)
15,CC(C)NC(=O)Nc1ccc2c(c1)C(=O)N([C@@H](C)CO)C[C@H](C)[C@H](CN(C)Cc1ccccc1)O2,7.77% (inactive)
16,COc1ccc(NC(=O)CSc2nnc(-c3ccccc3Cl)n2Cc2ccco2)c(OC)c1,13.5% (inactive)
17,COc1ccc2cc(C(=O)O)n(CC(=O)c3ccccc3)c2c1,25.9% (inactive)
18,CCC(CC)C(=O)c1c[nH]c(C(=O)NCC2CCCO2)c1 (centres undefined),8.18% (inactive)
19,CN1C[C@H]2[C@@H](c3ccccc31)[C@H](CO)N2Cc1ccccc1,1.69% (inactive)
20,O=C(c1ccc(F)cc1)N1CCC(N2CCCCCC2)CC1,-15.7% (inactive)
21,Cc1ccc(C)c(NS(=O)(=O)c2ccc(-n3cccn3)cc2)c1,31.4% (inactive)
22,Cc1ccc(NS(=O)(=O)c2ccc(-n3cccn3)cc2)cc1Cl,17.5% (inactive)
23,CCc1cccc(NS(=O)(=O)c2ccc(-n3cccn3)cc2)c1,37.6% (inactive)
24,CC(C)c1ccc(NS(=O)(=O)c2ccc(-n3cccn3)cc2)cc1,7.18% (inactive)
